# The campaign covered roughly 5,500 compounds. About 2,000 (36%) were called active. About 18% were inconclusive and are not listed. Some of the results follow. Values without a mark were called inactive. Cut-off read from the data, not from the text of the source: active = normalized growth mostly below about 0.91 (no sharp cut-off); inconclusive = no clear call, values can overlap the other calls; inactive = mostly above about 0.92.
# Test: chemical genetic growth profiling, strain panel (AID 1159580);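 note: tested at 20 µM; growth read once vehicle control cultures reached saturation at 30 °C; 1 = growth at the plate median or of vehicle wells; lower values mean less growth of the strain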
# Conditions: S. cerevisiae deletion strains, growth OD
# [1] = locus YHR030C, strain SLT2, stronger effect = lower value
# [2] = locus YHR079C, strain IRE1, stronger effect = lower value
# [3] = locus YJL095W, strain BCK1, stronger effect = lower value
# [4] = locus YJR066W, strain TOR1, stronger effect = lower value
# [5] = locus YLR113W, strain HOG1, stronger effect = lower value
# [6] = locus YNL183C, strain NPR1, stronger effect = lower value
# [7] = locus YOR231W, strain MKK1, stronger effect = lower value
# [8] = locus YPL256C, strain CLN2, stronger effect = lower value
smiles,measurement,setting,value
CC(=O)/C(=C\c1ccccc1)CC(=O)O,normalized growth,"locus YAL021C, strain ccr4, stronger effect = lower value",1
same,normalized growth,"locus YAL026C, strain drs2, stronger effect = lower value",0.995
same,normalized growth,"locus YAL030W, strain snc1, stronger effect = lower value",1
same,normalized growth,"locus YBL061C, strain skt5, stronger effect = lower value",1
same,normalized growth,"locus YBR009C, strain hhf1, stronger effect = lower value",0.986
same,normalized growth,"locus YBR023C, strain chs3, stronger effect = lower value",1
same,normalized growth,"locus YBR171W, strain sec66, stronger effect = lower value",0.992
same,normalized growth,"locus YBR231C, strain swc5, stronger effect = lower value",0.982
same,normalized growth,"locus YBR279W, strain paf1, stronger effect = lower value",0.999
same,normalized growth,"locus YCL011C, strain gbp2, stronger effect = lower value",0.988
same,normalized growth,"locus YCL016C, strain dcc1, stronger effect = lower value",0.991
same,normalized growth,"locus YCL061C, strain MRC1, stronger effect = lower value",0.994
same,normalized growth,"locus YCL069W, strain vba3, stronger effect = lower value",0.997
same,normalized growth,"locus YCR088W, strain abp1, stronger effect = lower value",0.998
same,normalized growth,"locus YDL005C, strain med2, stronger effect = lower value",0.998
same,normalized growth,"locus YDL040C, strain nat1, stronger effect = lower value",0.985
same,normalized growth,"locus YDR001C, strain nth1, stronger effect = lower value",0.992
same,normalized growth,"locus YDR069C, strain doa4, stronger effect = lower value",0.982
same,normalized growth,"locus YDR137W, strain rgp1, stronger effect = lower value",1.01
same,normalized growth,"locus YDR159W, strain sac3, stronger effect = lower value",0.97
same,normalized growth,"locus YDR195W, strain ref2",0.948
same,normalized growth,"locus YDR297W, strain sur2, stronger effect = lower value",0.994
same,normalized growth,"locus YDR334W, strain swr1, stronger effect = lower value",0.996
same,normalized growth,"locus YDR335W, strain msn5, stronger effect = lower value",0.996
same,normalized growth,"locus YDR392W, strain spt3, stronger effect = lower value",0.775
same,normalized growth,"locus YEL003W, strain gim4, stronger effect = lower value",0.992
same,normalized growth,"locus YEL037C, strain rad23, stronger effect = lower value",0.997
same,normalized growth,"locus YEL061C, strain CIN8 (second series), stronger effect = lower value",0.989
same,normalized growth,"locus YER015W, strain faa2, stronger effect = lower value",0.996
same,normalized growth,"locus YER016W, strain bim1, stronger effect = lower value",0.993
same,normalized growth,"locus YER111C, strain swi4, stronger effect = lower value",0.992
same,normalized growth,"locus YER155C, strain BEM2 (second series), stronger effect = lower value",0.923
same,normalized growth,"locus YFR010W, strain ubp6, stronger effect = lower value",0.994
same,normalized growth,"locus YGL167C, strain pmr1, stronger effect = lower value",0.993
same,normalized growth,"locus YGL173C, strain kem1, stronger effect = lower value",0.991
same,normalized growth,"locus YGL227W, strain vid30, stronger effect = lower value",0.991
same,normalized growth,"locus YGL240W, strain doc1, stronger effect = lower value",0.978
same,normalized growth,"locus YGL253W, strain hxk2, stronger effect = lower value",0.984
same,normalized growth,"locus YHR013C, strain ard1, stronger effect = lower value",0.956
same,normalized growth,"locus YHR027C, strain rpn1, stronger effect = lower value",0.996
same,normalized growth,[1],0.976
same,normalized growth,[2],0.954
same,normalized growth,"locus YHR142W, strain chs7, stronger effect = lower value",1.01
same,normalized growth,"locus YJL092W, strain hpr5, stronger effect = lower value",0.991
same,normalized growth,"locus YJL095W, strain BCK1 (second series), stronger effect = lower value",0.992
same,normalized growth,[3],0.967
same,normalized growth,"locus YJL115W, strain asf1, stronger effect = lower value",0.993
same,normalized growth,"locus YJL129C, strain trk1, stronger effect = lower value",0.984
same,normalized growth,"locus YJL154C, strain vps35, stronger effect = lower value",1
same,normalized growth,"locus YJL164C, strain tpk1, stronger effect = lower value",1
same,normalized growth,"locus YJL166W, strain qcr8, stronger effect = lower value",0.976
same,normalized growth,"locus YJL187C, strain SWE1, stronger effect = lower value",0.997
same,normalized growth,[4],0.899
same,normalized growth,"locus YKL160W, strain elf1, stronger effect = lower value",1.01
same,normalized growth,"locus YKR026C, strain gcn3, stronger effect = lower value",0.986
same,normalized growth,"locus YKR091W, strain srl3, stronger effect = lower value",0.999
same,normalized growth,"locus YLL001W, strain dnm1, stronger effect = lower value",0.98
same,normalized growth,"locus YLL026W, stronger effect = lower value",0.991
same,normalized growth,"locus YLL041C, strain sdh2, stronger effect = lower value",1
same,normalized growth,"locus YLR027C, strain aat2, stronger effect = lower value",0.997
same,normalized growth,[5],0.972
same,normalized growth,"locus YLR221C, strain rsa3, stronger effect = lower value",1
same,normalized growth,"locus YLR258W, strain gsy2, stronger effect = lower value",0.992
same,normalized growth,"locus YLR262C, strain YPT6 (second series), stronger effect = lower value",1.02
same,normalized growth,"locus YLR320W, strain mms22, stronger effect = lower value",0.971
same,normalized growth,"locus YLR342W, strain FKS1, stronger effect = lower value",0.993
same,normalized growth,"locus YLR357W, strain rsc2, stronger effect = lower value",0.957
same,normalized growth,"locus YLR370C, strain arc18, stronger effect = lower value",0.998
same,normalized growth,"locus YLR384C, strain iki3, stronger effect = lower value",0.992
same,normalized growth,"locus YML120C, strain ndi1, stronger effect = lower value",1.01
same,normalized growth,"locus YMR058W, strain fet3, stronger effect = lower value",0.992
same,normalized growth,"locus YMR125W, strain sto1, stronger effect = lower value",0.955
same,normalized growth,"locus YMR129W, stronger effect = lower value",0.988
same,normalized growth,"locus YMR205C, strain PFK2, stronger effect = lower value",0.967
same,normalized growth,"locus YMR231W, strain pep5, stronger effect = lower value",0.995
same,normalized growth,"locus YNL071W, strain lat1, stronger effect = lower value",0.995
same,normalized growth,[6],0.927
same,normalized growth,"locus YNL209W, strain ssb2, stronger effect = lower value",1
same,normalized growth,"locus YNL248C, strain rpa49, stronger effect = lower value",0.982
same,normalized growth,"locus YNL322C, strain KRE1 (second series), stronger effect = lower value",0.991
same,normalized growth,"locus YNR049C, strain mso1, stronger effect = lower value",0.998
same,normalized growth,"locus YOR001W, strain rrp6, stronger effect = lower value",1
same,normalized growth,"locus YOR070C, strain gyp1, stronger effect = lower value",0.995
same,normalized growth,"locus YOR080W, strain dia2, stronger effect = lower value",0.99
same,normalized growth,"locus YOR083W, strain WHI5, stronger effect = lower value",1.02
same,normalized growth,"locus YOR106W, strain vam3, stronger effect = lower value",1.01
same,normalized growth,[7],0.969
same,normalized growth,"locus YOR265W, strain rbl2, stronger effect = lower value",0.993
same,normalized growth,"locus YOR270C, strain vph1, stronger effect = lower value",0.98
same,normalized growth,"locus YOR290C, strain snf2, stronger effect = lower value",0.981
same,normalized growth,"locus YPL051W, strain arl3, stronger effect = lower value",1.01
same,normalized growth,"locus YPL078C, strain atp4, stronger effect = lower value",1.01
same,normalized growth,"locus YPL106C, strain sse1, stronger effect = lower value",0.997
same,normalized growth,"locus YPL240C, strain hsp82, stronger effect = lower value",0.987
same,normalized growth,[8],0.968
O=C(O)/C=C/c1ccccc1,normalized growth,[1],0.834 (active)
same,normalized growth,[2],0.838 (active)
same,normalized growth,[3],0.862 (active)
same,normalized growth,[4],0.801 (active)
same,normalized growth,[5],0.722 (active)
same,normalized growth,[6],0.786 (active)
same,normalized growth,[7],0.823 (active)
same,normalized growth,[8],0.742 (active)

# Source: PubChem BioAssay AID1159580 (chemical genetic matrix, 2015)
